Experimental findings from PubChem BioAssay (Tox21) are described below.

Where “and” joins values, the source holds several entries; their conditions need not be identical. Equal entries are not always repeated. Records with an inconclusive call do not appear. The source holds several records for some structures; these can differ, active in one and inactive in another. Calls of active or inactive are those of the source. Unless noted, calls follow the shape of the dose curve; as a rule, active = well fitted curve in the direction sought with a large enough effect in the repeat runs; inconclusive = weak or mixed curves; inactive = no such curve, though single readings can be large; an effect the other way counts as inactive or inconclusive.

Assay [1] is described as follows: qHTS assay to identify small molecule agonists of the TGF-beta/Smad signaling pathway - cell viability counter screen (AID 1346829). Also: top concentration of the series differs between compounds; nearly all actives have a fitted effect of over 45% in size. The essentials: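 CellTiter-Glo luminescence readout; SBE-bla HEK 293T cells, overnight plating, compound 5 hr at 37 C/5% CO2, then bla substrate 2 hr RT, then CellTiter-Glo 30 min RT.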
Assay [2] in a line: qHTS assay to identify small molecule agonists of the TGF-beta/Smad signaling pathway (AID 1346859; active = well fitted activation curve with a large enough effect in the signal ratio in the repeat runs, not every such curve was filed as active; the % refers to the signal ratio; also: series mostly up to about 77 µM). The essentials: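 SBE-bla HEK293T cells plated overnight, then compound exposure for 5 h at 37 C. Beta-lactamase reporter read with LiveBLAzer B/G FRET substrate after 2 h at room temperature, fluorescence at 405 nm excitation, 460/530 nm emission.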
A short description of assay [3]: Human pregnane X receptor (PXR) small molecule agonists, qHTS cell viability counter screen (AID 1346977). Also: nearly all actives have a fitted effect of over 50% in size. Also: potency is read from the fitted curve at half-maximal effect. In outline:
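PXR-Luc HepG2 cells (2,000/well, 5% charcoal-stripped FBS) preincubated 5 hr, then exposed to compounds 24 hr at 37 C. Viability read in the same wells by CellTiter-Fluor fluorescence, reagent added at 23 hr, 1 hr incubation.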

Assay [4] is described as follows: Caspase-3/7 induction in CHO-K1 cells by small molecules, qHTS cell viability counter screen (AID 1346979). Also: nearly all actives have a fitted effect of over 35% in size. Also: potency is read from the fitted curve at half-maximal effect. In outline: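 Wild-type CHO-K1 cells (1,500/well) treated with compound after 5 h plating; after 16 h at 37C, viability read as CellTiter-Fluor fluorescence following 1 h reagent incubation, in the same wells as the caspase read.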
The nature of assay [5]: Caspase-3/7 induction in CHO-K1 cells by small molecules, qHTS assay (AID 1346980). Also: nearly all actives have a fitted effect of over 15% in size. In outline:
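Wild-type CHO-K1 cells exposed to compounds for 17hr at 37 C, 5% CO2. Caspase-3/7 activity then measured by Caspase-Glo 3/7 luminescence after 30min at room temperature.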
(Quantitative high-throughput screening tests each substance at several concentrations.)

The nature of assay [6]: Caspase-3/7 induction in HepG2 cells by small molecules, qHTS cell viability counter screen (AID 1346981). Also: nearly all actives have a fitted effect of over 30% in size. Also: potency is read from the fitted curve at half-maximal effect. In outline:
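Multiplexed with the caspase-3/7 assay: HepG2 cells, 16 hr compound treatment, CellTiter-Fluor viability detection by fluorescence.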

In assay [7] the target is Nuclear receptor subfamily 1 group I member 2 (Homo sapiens) (UniProt O75469). As to the kind of experiment: Human pregnane X receptor (PXR) small molecule agonists, qHTS assay (AID 1346982). Also: nearly all actives have a fitted effect of over 35% in size. Also: potency is read from the fitted curve at half-maximal effect. In outline: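 We seeded PXR-Luc HepG2 cells in assay medium containing 5% charcoal-stripped FBS, added compounds 5 hr later, incubated 24 hr, and read luminescence with ONE-Glo reagent.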

The target in assay [8] is Cytochrome P450 2C19 (Homo sapiens) (UniProt P33261). Nature of the assay: Cytochrome P450 Family 2 Subfamily C Member 19 (CYP2C19) small molecule antagonists: luciferase reporter qHTS assay (AID 1671197). Also: nearly all actives have a fitted effect of over 65% in size. Also: potency is read from the fitted curve at half-maximal effect. The essentials:
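Enzyme-substrate mix with proluciferin substrate (P450-Glo CYP2C19 system) preincubated with compounds 10 min at room temperature; NADPH regeneration solution added, 37C for 1 h; detection reagent stops reaction, luminescence read after 20 min. Ketoconazole positive control.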

Assay [9] deals with Progesterone receptor (Homo sapiens) (UniProt P06401). Nature of the assay: qHTS assay to identify small molecule agonists of the progesterone receptor (PR) signaling pathway (AID 1346784; calls by dose curve; also: nearly all actives have a fitted effect of over 30% in size; also: potency is read from the fitted curve at half-maximal effect). In outline: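 PR-UAS-bla HEK 293T cells (beta-lactamase reporter under UAS) in 2% charcoal-stripped FBS, dosed with 23 nL compound after 6 hr, incubated 16hr at 37C. LiveBLAzer B/G FRET substrate added, fluorescence read after 2 hours.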

Assay [10] is described as follows: qHTS assay to identify small molecule antagonists of the progesterone receptor (PR) signaling pathway - cell viability counter screen (AID 1346798). Also: nearly all actives have a fitted effect of over 50% in size. Also: potency is read from the fitted curve at half-maximal effect. In outline:
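PR-UAS-bla HEK293T cells, 3,000/well in 2% charcoal-stripped FBS medium, dosed with compounds plus R5020 agonist and incubated 16 h at 37C. Viability then measured in the same wells by CellTiter-Glo luminescence after 30 min at RT.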

The nature of assay [11]: qHTS assay to identify small molecule agonists of the progesterone receptor (PR) signaling pathway - cell viability counter screen (AID 1346799; calls by dose curve; also: nearly all actives have a fitted effect of over 45% in size; also: potency is read from the fitted curve at half-maximal effect). The essentials: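 Counter screen in the PR-UAS-bla HEK293T wells (2% charcoal-stripped FBS, 16 h compound exposure at 37 C) after the bla read. CellTiter-Glo added, 30 min at room temperature, luminescence read as cell viability.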

The nature of assay [12]: qHTS assay to identify small molecule antagonists of the TGF-beta/Smad signaling pathway - cell viability counter screen (AID 1346824). Also: nearly all actives have a fitted effect of over 50% in size. The essentials:
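SBE-bla HEK 293T cells, incubated overnight, then compound plus 0.25 ng/mL TGF-beta1 (stock added) for 5 hr at 37 C. Viability was read in the same wells by CellTiter-Glo luminescence after 30 min at room temperature.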

Assay [13] can be described thus: Caspase-3/7 induction in HepG2 cells by small molecules, qHTS assay (AID 1346978). Also: nearly all actives have a fitted effect of over 15% in size. In outline: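 Wild-type HepG2 cells, 2,000/well, settled 5 hr at 37 C and 5% CO2, then compound-treated for 17 hr; caspase-3/7 activity read by luminescent Caspase-Glo 3/7 after 30 min at room temperature.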
The target of assay [14] is Nuclear receptor subfamily 1 group I member 2 (Rattus norvegicus) (UniProt Q9R1A7). As to the kind of experiment: Rat pregnane X receptor (rPXR) activation by small molecules, qHTS assay (AID 1346983). Also: nearly all actives have a fitted effect of over 20% in size. Also: potency is read from the fitted curve at half-maximal effect. The note with it: rPXR luciferase reporter cells, One-Glo luminescence, 24 h; max activation: stronger effect = higher value. The essentials: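 Cell-based rPXR activation assay: rPXR cells, 2,000 per well, rested 5hr at 37 C, then exposed to compounds in DMSO for 24 hr at 37 C. Luciferase activity read by One-Glo luminescence after 30 min at room temperature.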

Assay [15] has as its target Cytochrome P450 2D6 (Homo sapiens) (UniProt P10635). As to the kind of experiment: Cytochrome P450 Family 2 Subfamily D Member 6 (CYP2D6) small molecule antagonists: luciferase reporter qHTS assay (AID 1671196). Also: nearly all actives have a fitted effect of over 50% in size. Also: potency is read from the fitted curve at half-maximal effect. The essentials: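 Luminescence (RLU), read 20 min after detection reagent, indicated CYP2D6 conversion of proluciferin to luciferin during a 1 h NADPH-dependent reaction at room temperature.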

For assay [16], the target named is Progesterone receptor (Homo sapiens) (UniProt P06401). As to the kind of experiment: qHTS assay to identify small molecule antagonists of the progesterone receptor (PR) signaling pathway (AID 1346795; active = well fitted inhibition curve with a large enough effect in the signal ratio in the repeat runs, not every such curve was filed as active; the % refers to the signal ratio; also: potency is read from the fitted curve at half-maximal effect). The essentials: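 PR-UAS-bla HEK293T cells with beta-lactamase reporter under UAS control, in 2% charcoal-stripped FBS, treated with compounds plus 1 nM promegestone (R5020, final) for 16 hr at 37C. Read-out: FRET beta-lactamase substrate fluorescence after 2 hr at room temperature.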

The target of assay [17] is Nuclear receptor subfamily 1 group I member 2 (Homo sapiens) (UniProt O75469). Nature of the assay: CYP3A4 induction through human pregnane X receptor (PXR) by small molecules, qHTS assay (AID 1346984). Also: nearly all actives have a fitted effect of over 40% in size. The essentials:
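qHTS, concentration-response format: HepG2 DPX-2 line, PXR/CYP3A4-luc. Exposure 24 h, 37C. Substrate Luciferin-IPA 3uM final, 3 h. Detection One-Glo, 30 min RT.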

Assay [18] shares this target. As to the kind of experiment: Human pregnane X receptor (PXR) activation by small molecules, qHTS assay (AID 1346985). Also: nearly all actives have a fitted effect of over 40% in size. The essentials: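 DPX-2 cells (HepG2 co-transfected with a PXR response element and a CYP3A4-promoter luciferase construct) were seeded at 2,000 per well, rested 5 hr at 37C, then exposed to DMSO-dissolved compounds for 24 hr. Activation was read as luciferase luminescence.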

The target in assay [19] is Thyrotropin-releasing hormone receptor (Homo sapiens) (UniProt P34981). Nature of the assay: qHTS assay to identify small molecule antagonists of the thyrotropin-releasing hormone receptor (TRHR) signaling pathway (AID 1346877; active = well fitted inhibition curve with a large enough effect in the repeat runs, not every such curve was filed as active; also: series mostly up to about 51 µM). In outline: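 Screening used HEK293 cells engineered with TRHR, with a brief 5 min room-temperature compound exposure preceding addition of TRH to 1 nM. The read-out was kinetic calcium-dye fluorescence, concentration-response from 15 doses in triplicate.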

The target is the same in assay [20]. Nature of the assay: qHTS assay to identify small molecule agonists of the thyrotropin-releasing hormone receptor (TRHR) signaling pathway (AID 1346891; calls by dose curve; also: series mostly up to about 58 µM). The essentials: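 HEK293 cells expressing TRHR plated 18 h at 37 C/5% CO2, calcium dye-loaded 2 h at 37 C, then compound added (agonist mode); kinetic calcium fluorescence read 3 min at 1 s intervals; 15 concentrations in triplicate.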
% is scaled to controls: 0 for no effect and ±100 for the full control effect.

Sequence of Cytochrome P450 2D6 (Homo sapiens) (P10635 whole entry, looked up): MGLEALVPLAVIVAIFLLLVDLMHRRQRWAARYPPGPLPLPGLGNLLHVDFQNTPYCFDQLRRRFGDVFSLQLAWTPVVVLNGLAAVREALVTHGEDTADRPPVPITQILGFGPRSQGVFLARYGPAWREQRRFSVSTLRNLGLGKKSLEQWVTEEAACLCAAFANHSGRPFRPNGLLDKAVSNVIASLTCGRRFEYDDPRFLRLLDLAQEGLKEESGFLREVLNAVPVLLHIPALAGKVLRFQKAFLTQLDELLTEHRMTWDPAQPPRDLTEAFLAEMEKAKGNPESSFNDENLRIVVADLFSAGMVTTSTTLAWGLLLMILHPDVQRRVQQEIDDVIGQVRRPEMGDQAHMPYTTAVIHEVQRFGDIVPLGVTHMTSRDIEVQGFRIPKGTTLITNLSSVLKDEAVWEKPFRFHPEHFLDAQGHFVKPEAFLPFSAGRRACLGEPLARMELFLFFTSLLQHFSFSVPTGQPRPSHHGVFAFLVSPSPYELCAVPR
Sequence of Nuclear receptor subfamily 1 group I member 2 (Rattus norvegicus) (Q9R1A7 whole entry, looked up): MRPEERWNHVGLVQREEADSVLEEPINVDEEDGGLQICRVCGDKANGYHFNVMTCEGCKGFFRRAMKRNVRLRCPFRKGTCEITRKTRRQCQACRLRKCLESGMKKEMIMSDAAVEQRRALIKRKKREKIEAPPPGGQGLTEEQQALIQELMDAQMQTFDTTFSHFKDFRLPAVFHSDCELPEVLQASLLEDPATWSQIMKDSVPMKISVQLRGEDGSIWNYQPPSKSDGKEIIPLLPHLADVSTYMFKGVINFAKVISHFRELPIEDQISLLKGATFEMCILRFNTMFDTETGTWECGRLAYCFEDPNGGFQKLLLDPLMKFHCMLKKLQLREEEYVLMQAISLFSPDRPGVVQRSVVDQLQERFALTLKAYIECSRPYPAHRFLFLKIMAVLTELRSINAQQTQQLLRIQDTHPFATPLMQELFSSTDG
Sequence of Thyrotropin-releasing hormone receptor (Homo sapiens) (P34981 whole entry, looked up): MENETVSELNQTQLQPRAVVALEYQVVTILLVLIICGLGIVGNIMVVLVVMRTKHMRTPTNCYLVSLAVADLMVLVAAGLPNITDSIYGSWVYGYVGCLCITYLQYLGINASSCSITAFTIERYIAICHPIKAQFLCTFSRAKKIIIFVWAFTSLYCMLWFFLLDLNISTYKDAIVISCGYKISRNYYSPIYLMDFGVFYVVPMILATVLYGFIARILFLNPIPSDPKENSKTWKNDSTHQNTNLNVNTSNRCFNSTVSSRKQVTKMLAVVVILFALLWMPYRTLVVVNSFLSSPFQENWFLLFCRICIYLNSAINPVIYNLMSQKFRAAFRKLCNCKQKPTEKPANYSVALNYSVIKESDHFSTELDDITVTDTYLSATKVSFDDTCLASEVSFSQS
Sequence of Progesterone receptor (Homo sapiens) (P06401 whole entry, looked up): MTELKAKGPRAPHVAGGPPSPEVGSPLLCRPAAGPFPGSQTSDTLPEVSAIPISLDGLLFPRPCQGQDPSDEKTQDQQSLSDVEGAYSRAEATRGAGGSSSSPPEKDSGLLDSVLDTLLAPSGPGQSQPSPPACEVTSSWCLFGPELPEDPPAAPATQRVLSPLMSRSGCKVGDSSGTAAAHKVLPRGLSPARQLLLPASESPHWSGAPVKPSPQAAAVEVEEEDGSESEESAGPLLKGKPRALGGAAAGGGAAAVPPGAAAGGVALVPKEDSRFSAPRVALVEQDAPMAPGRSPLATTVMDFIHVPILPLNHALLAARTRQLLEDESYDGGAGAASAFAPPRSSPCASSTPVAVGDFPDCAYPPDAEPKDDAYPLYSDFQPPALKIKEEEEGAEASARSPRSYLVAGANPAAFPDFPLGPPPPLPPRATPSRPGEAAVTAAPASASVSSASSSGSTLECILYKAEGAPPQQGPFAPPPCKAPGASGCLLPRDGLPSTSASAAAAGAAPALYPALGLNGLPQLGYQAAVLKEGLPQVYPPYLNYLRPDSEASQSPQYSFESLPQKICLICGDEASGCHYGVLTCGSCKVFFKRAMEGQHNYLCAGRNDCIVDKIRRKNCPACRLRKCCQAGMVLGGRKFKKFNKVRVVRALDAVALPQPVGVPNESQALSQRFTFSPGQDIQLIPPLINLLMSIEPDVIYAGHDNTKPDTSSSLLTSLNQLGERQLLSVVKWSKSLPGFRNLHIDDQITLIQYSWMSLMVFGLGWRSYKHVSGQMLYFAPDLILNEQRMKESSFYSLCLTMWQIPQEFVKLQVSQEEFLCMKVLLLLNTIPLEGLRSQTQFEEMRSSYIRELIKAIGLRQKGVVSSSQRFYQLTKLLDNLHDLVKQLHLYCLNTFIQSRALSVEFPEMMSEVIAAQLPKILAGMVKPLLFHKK
Sequence of Cytochrome P450 2C19 (Homo sapiens) (P33261 whole entry, looked up): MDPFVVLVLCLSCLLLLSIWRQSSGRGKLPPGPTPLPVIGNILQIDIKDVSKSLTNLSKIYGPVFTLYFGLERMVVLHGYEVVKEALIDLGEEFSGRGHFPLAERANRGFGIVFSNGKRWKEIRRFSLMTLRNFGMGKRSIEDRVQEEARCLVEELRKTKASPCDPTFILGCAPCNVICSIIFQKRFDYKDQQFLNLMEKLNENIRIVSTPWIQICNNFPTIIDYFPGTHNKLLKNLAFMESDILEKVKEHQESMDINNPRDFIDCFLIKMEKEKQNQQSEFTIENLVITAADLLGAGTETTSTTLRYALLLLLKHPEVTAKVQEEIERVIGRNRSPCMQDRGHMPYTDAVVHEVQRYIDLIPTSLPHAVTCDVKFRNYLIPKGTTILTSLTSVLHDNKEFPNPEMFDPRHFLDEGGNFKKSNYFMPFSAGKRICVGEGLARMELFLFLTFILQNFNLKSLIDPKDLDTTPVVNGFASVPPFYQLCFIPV
Sequence of Nuclear receptor subfamily 1 group I member 2 (Homo sapiens) (O75469 whole entry, looked up): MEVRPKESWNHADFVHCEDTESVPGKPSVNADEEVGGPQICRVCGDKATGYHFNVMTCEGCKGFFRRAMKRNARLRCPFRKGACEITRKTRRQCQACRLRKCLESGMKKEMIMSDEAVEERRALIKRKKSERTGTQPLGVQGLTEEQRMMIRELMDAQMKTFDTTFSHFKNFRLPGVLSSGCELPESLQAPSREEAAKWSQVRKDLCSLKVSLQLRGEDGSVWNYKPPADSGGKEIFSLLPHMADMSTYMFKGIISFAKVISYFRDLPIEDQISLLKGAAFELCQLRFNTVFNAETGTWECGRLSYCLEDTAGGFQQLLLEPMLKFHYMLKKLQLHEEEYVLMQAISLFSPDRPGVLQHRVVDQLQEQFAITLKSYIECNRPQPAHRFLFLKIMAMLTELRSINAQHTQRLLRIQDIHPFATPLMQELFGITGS

Take `Nc1ccc([N+](=O)[O-])cc1O`: the Potency entry in assay [1] and in assay [5] was “inactive” in each case. Besides, the result in assay [2] was inactive. Also, the Potency in assay [3] is 30.6 µM (active); in [4], 40.9 µM (active); in assay [6], 48.6 µM (active); in assay [7] it was 61.1 µM (active); in [8] it was 6.33 µM (active).
Regarding `CC1(C)O[C@@H]2C[C@H]3[C@@H]4CCC5=CC(=O)C=C[C@]5(C)[C@@]4(F)[C@@H](O)C[C@]3(C)[C@]2(C(=O)CO)O1`, the Potency is 3.5 nM (active) and 3.9 nM (active) and 3.8 nM (active) in assay [9]; 12.6 µM (active) in assay [14]; 31.9 µM (active) and inactive in [15]. In addition, the Potency result in assay [10], in assay [11], in assay [12], in assay [1], in assay [3] and in assay [13] was “inactive” in each case. The Potency result in assay [4], in assay [5], in assay [6] and in [8] was “inactive” in each case. For the same molecule, in [2], the outcome was inactive.
In the case of `COc1ccc(OC(F)(F)F)cc1CN[C@H]1CCCN[C@H]1c1ccccc1`, the Potency entry in assay [9] and in [12] was “inactive” each time. Besides, the Potency in assay [10] is 30.6 µM (active); in assay [11], 24.3 µM (active); in [3], 54.5 µM (active); in assay [4], 61.1 µM (active); in [7], 4.86 µM (active); in [8], 79.6 µM (active).
In the case of `CC(=O)CC(c1ccccc1)c1c(O)c2ccccc2oc1=O` (stereo not drawn), the Potency result in assay [9], in [16], in assay [10], in assay [11], in [12] and in assay [3] was “inactive” in each case. Further, the Potency result in assay [5] and in assay [6] was “inactive” each time. The call in assay [2] was inactive. For the same molecule, the Potency in [4] was 68.9 µM (active) and inactive. Moreover, in assay [14], the max activation is -3.82% (inactive).
`CCc1nc(N)nc(N)c1-c1ccc(Cl)cc1`: the Potency entry in [9], in assay [10], in [11], in [12], in assay [13] and in [4] was “inactive” in each case. For the same molecule, the Potency result in assay [5], in assay [6] and in [8] was “inactive” each time. In addition, the outcome in [2] was inactive. In addition, the Potency in assay [3] is 49.3 µM (active); in [7], 62.1 µM (active); in [15], 9.07 µM (active) and 15.9 µM (active) and 13.8 µM (active).
As for `O=C1OC2(c3ccccc31)c1cc(Br)c(O)c(Br)c1Oc1c2cc(Br)c(O)c1Br`, the Potency result in assay [9], in assay [10], in assay [11], in assay [12], in [1] and in [7] was “inactive” throughout. In addition, the Potency result in assay [17] and in assay [15] was “inactive” in each case. Also, the Potency in assay [3] was 4.93 µM (active) and 9.96 µM (active) and 13.3 µM (active); in assay [4], 6.2 µM (active) and 22.3 µM (active) and 11.9 µM (active); in assay [6] it was 6.2 µM (active) and 19.9 µM (active) and 10.6 µM (active); in assay [8], 20.3 µM (active) and inactive. The max activation in assay [14] was -7.26% (inactive). Also, the call in assay [18] was inactive.
For the molecule `COc1ccc2cc(S(=O)(=O)N[C@H](CC(=O)N[C@H](Cc3ccc(CN4[C@H](C)CCC[C@@H]4C)cc3)C(=O)N(C)C(C)C)c3ccc4c(c3)OCO4)ccc2c1`, the Potency result in assay [9], in assay [5] and in assay [7] was “inactive” throughout. Further, the Potency is 57.9 µM (active) in [16]; 29 µM (active) in assay [11]; 13 µM (active) in assay [3]; 51.6 µM (active) in assay [4]; 29 µM (active) in assay [6]; 169 nM (active) in assay [15].
As for `CC(O)(P(=O)(O)O)P(=O)(O)O`, the Potency entry in assay [10], in [11], in assay [12], in assay [19], in assay [20] and in assay [3] was “inactive” in each case. The Potency entry in [13], in assay [4], in assay [6], in assay [7], in [17] and in assay [15] was “inactive” each time. In addition, in assay [8], the Potency result was “inactive”. The call in assay [2] and in [18] was inactive. Further, in assay [14], the max activation is -1.65% (inactive).
